Reference: PubChem BioAssay (Tox21)
Inconclusive results are not listed. Calls of active or inactive are those of the source. Unless noted, calls follow the shape of the dose curve; as a rule, active = well fitted curve in the direction sought with a large enough effect in the repeat runs; inconclusive = weak or mixed curves; inactive = no such curve, though single readings can be large; an effect the other way counts as inactive or inconclusive.

Experiments:
[1] = qHTS assay to test for compound auto fluorescence at 535 nm (green) in HEK293 cells (AID 720680)
[2] = qHTS assay to test for compound auto fluorescence at 460 nm (blue) in HEK293 cell free culture (AID 720681)
Method in brief: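 Blue fluorescence (Ex 405/Em 460 nm, triamterene-equivalent) was read immediately after pin transfer of compound or DMSO into medium (DMEM, 10% FBS) without cells.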

[3] = qHTS assay to test for compound auto fluorescence at 535 nm (green) in HEK293 cell free culture (AID 720682)
Method in brief: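 Green-label autofluorescence (485 nm excitation, 535 nm emission) measured on compound added to cell-free culture medium (DMEM, 10% FBS). Output is expressed relative to fluorescein.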

[4] = qHTS assay to test for compound auto fluorescence at 590 nm (red) in HEK293 cell free culture (AID 720683)
Method in brief: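 Red-channel autofluorescence of compounds in culture medium (DMEM, 10% FBS), no cells, measured at 540/590 nm. Rose Bengal sodium is the reference fluorophore for equivalence.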

[5] = qHTS assay to test for compound auto fluorescence at 590 nm (red) in HepG2 cell free culture (AID 720684)
Method in brief: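 Cell-free; medium MEM + 10% FBS; compound or DMSO added by pintool; read Ex 540/Em 590 nm; Rose Bengal sodium as red reference fluorophore.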

[6] = qHTS assay to test for compound auto fluorescence at 460 nm (blue) in HepG2 cell free culture (AID 720685)
Method in brief: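 Cell-free plates of MEM plus 10% FBS received 23 nL compound or DMSO vehicle; blue-channel (405/460 nm) intensity scored against triamterene as reference fluorophore.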

[7] = qHTS assay to test for compound auto fluorescence at 535 nm (green) in HepG2 cell free culture (AID 720686)
[8] = qHTS assay to test for compound auto fluorescence at 460 nm (blue) in HepG2 cells (AID 720687)
Method in brief: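 Blue-channel autofluorescence (Ex/Em 405/460 nm, triamterene-equivalent) was measured after 1 hr compound exposure at 37 C, 5% CO2. Cells were HepG2, plated overnight at 37 C in MEM plus 10% FBS.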

[9] = target: Glucocorticoid receptor (Homo sapiens) (UniProt P04150); assay: qHTS assay to identify small molecule agonists of the glucocorticoid receptor (GR) signaling pathway (AID 720691; active = well fitted activation curve with a large enough effect in the signal ratio in the repeat runs, not every such curve was filed as active; the % refers to the signal ratio)
Sequence of Glucocorticoid receptor (Homo sapiens) (P04150 whole entry, looked up): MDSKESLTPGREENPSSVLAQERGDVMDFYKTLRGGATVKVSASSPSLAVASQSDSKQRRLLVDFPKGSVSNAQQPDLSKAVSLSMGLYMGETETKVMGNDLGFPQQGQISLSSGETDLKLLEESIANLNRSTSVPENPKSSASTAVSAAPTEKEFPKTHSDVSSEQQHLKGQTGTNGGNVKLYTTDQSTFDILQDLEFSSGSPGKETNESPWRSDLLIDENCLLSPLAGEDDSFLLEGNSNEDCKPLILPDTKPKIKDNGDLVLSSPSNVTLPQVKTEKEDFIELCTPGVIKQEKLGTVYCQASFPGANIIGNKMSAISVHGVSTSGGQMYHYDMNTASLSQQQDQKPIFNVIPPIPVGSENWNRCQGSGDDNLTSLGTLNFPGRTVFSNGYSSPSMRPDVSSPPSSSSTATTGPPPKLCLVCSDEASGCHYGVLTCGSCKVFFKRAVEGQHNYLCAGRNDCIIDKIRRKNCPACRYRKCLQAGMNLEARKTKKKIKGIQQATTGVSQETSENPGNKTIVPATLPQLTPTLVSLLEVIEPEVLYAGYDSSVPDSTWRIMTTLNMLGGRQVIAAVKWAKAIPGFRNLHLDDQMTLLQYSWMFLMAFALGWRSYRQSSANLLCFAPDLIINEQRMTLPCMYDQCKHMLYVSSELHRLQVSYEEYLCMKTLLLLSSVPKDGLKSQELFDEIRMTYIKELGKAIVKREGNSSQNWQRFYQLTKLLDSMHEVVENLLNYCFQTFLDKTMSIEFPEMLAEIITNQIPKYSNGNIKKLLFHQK
Method in brief: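 Steps: seed GR-bla HeLa cells, incubate 4 h at 37 C/5% CO2; pin-transfer DMSO-dissolved compounds; incubate 18 h at 37 C; add LiveBLAzer B/G FRET substrate; after 2 h at room temperature, measure fluorescence.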

[10] = target: Glucocorticoid receptor (Homo sapiens) (UniProt P04150); assay: qHTS assay to identify small molecule antagonists of the glucocorticoid receptor (GR) signaling pathway (AID 720692; active = well fitted inhibition curve with a large enough effect in the signal ratio in the repeat runs, not every such curve was filed as active; the % refers to the signal ratio)
Method in brief: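 Antagonism was scored as loss of dexamethasone-driven (5 nM final) reporter signal in HeLa cells bearing a glucocorticoid response element–beta-lactamase construct, after 18 h compound exposure at 37 C and 2 h FRET substrate loading.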

[11] = qHTS assay to identify small molecule antagonists of the glucocorticoid receptor (GR) signaling pathway - cell viability counter screen (AID 720693); also: nearly all actives have a fitted effect of over 55% in size
[12] = qHTS assay for identifying genotoxic compounds that show differential cytotoxicity against isogenic chicken DT40 cell lines with known DNA damage response pathways - wild type cell line (AID 743012); also: nearly all actives have a fitted effect of over 60% in size
Method in brief: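 Cytotoxicity in repair-proficient parental chicken DT40 cells serves as the comparator for Rad54/Ku70- and Rev3-deficient lines. Cells were exposed to compounds for 40 h at 37 C/5% CO2, and ATP-based luminescence (CellTiter-Glo) measured viability.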

[13] = qHTS assay for identifying genotoxic compounds that show differential cytotoxicity against isogenic chicken DT40 cell lines with known DNA damage response pathways - Rev3 mutant cell line (AID 743014); also: nearly all actives have a fitted effect of over 55% in size
[14] = qHTS assay for identifying genotoxic compounds that show differential cytotoxicity against isogenic chicken DT40 cell lines with known DNA damage response pathways - Rad54/Ku70 mutant cell line (AID 743015); also: nearly all actives have a fitted effect of over 60% in size
[15] = qHTS assay to identify small molecule antagonists of the androgen receptor (AR) signaling pathway - cell viability counter screen (AID 743033; also: nearly all actives have a fitted effect of over 45% in size)
[16] = qHTS assay to identify small molecule antagonists of the androgen receptor (AR) signaling pathway using the MDA cell line - cell viability counter screen (AID 743041; also: nearly all actives have a fitted effect of over 45% in size)
Method in brief: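 Viability read by CellTiter-Fluor fluorescence in the same wells as the antagonist screen, added after 15.5 h of a 16 h, 37C exposure. Human breast carcinoma MDA-kb2 AR-luc cells, compounds co-dosed with agonist R1881.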

[17] = target: Androgen receptor (Homo sapiens) (UniProt P10275); assay: qHTS assay to identify small molecule antagonists of the androgen receptor (AR) signaling pathway (AID 743035; active = well fitted inhibition curve with a large enough effect in the signal ratio in the repeat runs, not every such curve was filed as active; the % refers to the signal ratio)
Sequence of Androgen receptor (Homo sapiens) (P10275 whole entry, looked up): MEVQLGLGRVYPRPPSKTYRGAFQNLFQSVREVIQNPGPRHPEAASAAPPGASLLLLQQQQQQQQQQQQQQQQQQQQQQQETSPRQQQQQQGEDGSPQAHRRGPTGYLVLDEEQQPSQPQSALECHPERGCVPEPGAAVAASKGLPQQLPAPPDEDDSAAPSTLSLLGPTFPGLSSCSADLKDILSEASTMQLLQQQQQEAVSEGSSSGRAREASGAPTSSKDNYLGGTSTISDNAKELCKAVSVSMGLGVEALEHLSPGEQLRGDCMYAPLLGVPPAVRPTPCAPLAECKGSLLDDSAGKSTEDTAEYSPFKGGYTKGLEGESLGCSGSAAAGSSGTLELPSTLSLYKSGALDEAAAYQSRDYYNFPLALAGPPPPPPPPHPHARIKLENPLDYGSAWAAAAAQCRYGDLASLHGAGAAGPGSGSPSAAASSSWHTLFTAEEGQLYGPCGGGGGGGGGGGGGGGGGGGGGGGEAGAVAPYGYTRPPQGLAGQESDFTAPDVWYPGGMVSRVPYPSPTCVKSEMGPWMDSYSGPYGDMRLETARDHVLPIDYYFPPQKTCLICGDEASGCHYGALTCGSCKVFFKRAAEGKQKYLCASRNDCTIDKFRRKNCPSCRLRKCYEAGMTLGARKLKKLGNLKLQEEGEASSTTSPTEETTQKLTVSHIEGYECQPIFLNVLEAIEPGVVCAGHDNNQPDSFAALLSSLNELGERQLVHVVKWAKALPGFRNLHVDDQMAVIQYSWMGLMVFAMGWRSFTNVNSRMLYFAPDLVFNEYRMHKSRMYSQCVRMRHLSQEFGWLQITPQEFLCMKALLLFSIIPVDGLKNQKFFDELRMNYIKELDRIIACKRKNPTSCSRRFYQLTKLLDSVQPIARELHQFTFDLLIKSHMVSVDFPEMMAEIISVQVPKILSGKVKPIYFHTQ
Method in brief: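 Steps: seed AR-UAS-bla GripTite HEK293 cells, incubate 4 h at 37C; pin in test compound, then add agonist R1881; incubate 16 h at 37C; add LiveBLAzer B/G FRET substrate, 2 h at room temperature; read fluorescence.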

[18] = target: Androgen receptor (Homo sapiens) (UniProt P10275); assay: qHTS assay to identify small molecule agonists of the androgen receptor (AR) signaling pathway (AID 743036; active = well fitted activation curve with a large enough effect in the signal ratio in the repeat runs, with a control signal flat, not every such curve was filed as active; the % refers to the signal ratio)
Method in brief: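 AR-UAS-bla HEK293 cells, plated 4 h before dosing, were treated with compound for 16 h at 37C. beta-Lactamase reporter read after 2 h with LiveBLAzer B/G FRET substrate at room temperature.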

[19] = target: Androgen receptor (Homo sapiens) (UniProt P10275); assay: qHTS assay to identify small molecule agonists of the androgen receptor (AR) signaling pathway using the MDA cell line (AID 743040; also: nearly all actives have a fitted effect of over 20% in size); details: MDA-kb2 AR-luc cells, MMTV luciferase, 16 h, hits give high values
Method in brief: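 Luciferase agonist assay: 16 h compound exposure at 37C without CO2 in MDA-kb2 AR-luc cells, whose MMTV promoter responds to both AR and GR. Luminescence measured after 30 min room-temperature incubation with ONE-Glo.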

[20] = target: Androgen receptor (Homo sapiens) (UniProt P10275); assay: qHTS assay to identify small molecule antagonists of the androgen receptor (AR) signaling pathway using the MDA cell line (AID 743042; also: nearly all actives have a fitted effect of over 55% in size)
Method in brief: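 Antagonist mode: compounds plus R1881 agonist added to MDA-kb2 AR-luc cells, incubated 16 h at 37C. Luciferase reporter luminescence quantified, with multiplexed CellTiter-Fluor readout for cell viability.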
% is scaled to controls: 0 for no effect and ±100 for the full control effect.

Cc1ccncc1
inactive: outcome [1] | Potency [2] | outcome [3] | outcome [4] | outcome [5] | Potency [6] | outcome [7] | Potency [8] | outcome [9] | Potency [10] | Potency [11] | Potency [12] | Potency [13] | Potency [14] | Potency [15] | Potency [16]

CCCCCCCCC(=O)O
inactive: outcome [1] | Potency [2] | outcome [3] | outcome [4] | outcome [5] | Potency [6] | outcome [7] | Potency [8] | outcome [9] | Potency [10] | Potency [11] | Potency [13] | Potency [14] | Potency [16]

Cc1ccc(C(C)C)cc1
inactive: outcome [1] | Potency [2] | outcome [3] | outcome [4] | outcome [5] | Potency [6] | outcome [7] | Potency [8] | outcome [9] | Potency [10] | Potency [11] | Potency [12] | Potency [13] | Potency [14] | Potency [17] | Potency [18] | activity change ([19]; at 70.3 µM (top of the series)) 1.12% | activity change ([19]; at 95 µM (top of the series)) 0.115% | Potency [16] | Potency [20]

CC/C=C(\C(=O)N[C@@H]1C(=O)N2C(C(=O)OCOC(=O)C(C)(C)C)=C(COC(N)=O)CS[C@H]12)c1csc(N)n1
inactive: outcome [1] | Potency [2] | outcome [3] | outcome [4] | outcome [5] | Potency [6] | outcome [7] | Potency [8] | outcome [9] | Potency [10] | Potency [11] | Potency [13] | Potency [14] | Potency [15] | Potency [16]

COC(=O)OC
inactive: outcome [1] | Potency [2] | outcome [3] | outcome [4] | outcome [5] | Potency [6] | outcome [7] | Potency [8] | outcome [9] | Potency [10] | Potency [11] | Potency [13] | Potency [14] | Potency [15] | Potency [16]

COCN(COC)c1nc(N(COC)COC)nc(N(COC)COC)n1
inactive: outcome [1] | Potency [2] | outcome [3] | outcome [4] | outcome [5] | Potency [6] | outcome [7] | Potency [8] | outcome [9] | Potency [10] | Potency [11] | Potency [13] | Potency [14] | Potency [15] | Potency [16]

O=C(O)Cc1c[nH]c2ccccc12
inactive: outcome [1] | Potency [2] | outcome [3] | outcome [4] | outcome [5] | Potency [6] | outcome [7] | Potency [8] | outcome [9] | Potency [10] | Potency [11] | Potency [12] | Potency [13] | Potency [14] | Potency [16]

CC(O)CNCC(C)O (stereo not drawn)
inactive: outcome [1] | Potency [2] | outcome [3] | outcome [4] | outcome [5] | Potency [6] | outcome [7] | Potency [8] | Potency [11] | Potency [12] | Potency [13] | Potency [14] | Potency [15]
